In general, residual activity refers to the signal under treatment as a percentage of the control signal.

We go through one compound from ChEMBL document CHEMBL2218924, “A broad activity screen in support of a chemogenomic map for kinase signalling research and drug discovery” (Biochem J, 2013).

Experiment [1] addresses T1, Ephrin type-A receptor 3 (Homo sapiens) (UniProt P29320).
T1 sequence (whole entry): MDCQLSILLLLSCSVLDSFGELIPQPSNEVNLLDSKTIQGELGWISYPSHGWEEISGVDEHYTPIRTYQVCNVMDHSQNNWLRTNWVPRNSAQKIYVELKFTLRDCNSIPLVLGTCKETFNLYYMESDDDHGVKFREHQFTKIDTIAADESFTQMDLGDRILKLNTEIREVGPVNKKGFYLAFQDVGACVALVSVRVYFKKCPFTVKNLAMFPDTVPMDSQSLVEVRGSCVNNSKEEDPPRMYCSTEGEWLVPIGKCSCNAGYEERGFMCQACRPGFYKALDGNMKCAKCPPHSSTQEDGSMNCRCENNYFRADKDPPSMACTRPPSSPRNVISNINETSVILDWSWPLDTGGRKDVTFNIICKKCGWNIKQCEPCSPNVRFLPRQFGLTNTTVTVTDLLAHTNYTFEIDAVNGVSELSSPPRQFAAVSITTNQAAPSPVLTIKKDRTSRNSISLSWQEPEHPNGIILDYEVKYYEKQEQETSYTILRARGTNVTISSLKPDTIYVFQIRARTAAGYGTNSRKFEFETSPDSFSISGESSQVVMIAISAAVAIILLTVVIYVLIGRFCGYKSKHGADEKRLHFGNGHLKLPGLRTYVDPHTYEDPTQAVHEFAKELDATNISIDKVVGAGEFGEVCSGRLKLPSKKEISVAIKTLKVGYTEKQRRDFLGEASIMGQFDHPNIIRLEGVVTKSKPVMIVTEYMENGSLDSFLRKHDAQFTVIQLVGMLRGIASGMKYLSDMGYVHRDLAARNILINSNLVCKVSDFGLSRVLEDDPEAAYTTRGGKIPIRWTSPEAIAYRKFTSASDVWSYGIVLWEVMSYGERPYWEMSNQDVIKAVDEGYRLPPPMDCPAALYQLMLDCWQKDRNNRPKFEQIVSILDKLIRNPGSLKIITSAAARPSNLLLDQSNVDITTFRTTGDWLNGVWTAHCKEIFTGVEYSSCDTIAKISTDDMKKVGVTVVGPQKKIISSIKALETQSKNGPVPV
As to conditions: at 10 µM; call rule not given here.

In experiment [2] the target is Ephrin type-A receptor 7 (Homo sapiens) (UniProt Q15375). Conditions: at 1 µM.
Ephrin type-A receptor 7 (Homo sapiens), sequence (Q15375 28-998 limits assumed): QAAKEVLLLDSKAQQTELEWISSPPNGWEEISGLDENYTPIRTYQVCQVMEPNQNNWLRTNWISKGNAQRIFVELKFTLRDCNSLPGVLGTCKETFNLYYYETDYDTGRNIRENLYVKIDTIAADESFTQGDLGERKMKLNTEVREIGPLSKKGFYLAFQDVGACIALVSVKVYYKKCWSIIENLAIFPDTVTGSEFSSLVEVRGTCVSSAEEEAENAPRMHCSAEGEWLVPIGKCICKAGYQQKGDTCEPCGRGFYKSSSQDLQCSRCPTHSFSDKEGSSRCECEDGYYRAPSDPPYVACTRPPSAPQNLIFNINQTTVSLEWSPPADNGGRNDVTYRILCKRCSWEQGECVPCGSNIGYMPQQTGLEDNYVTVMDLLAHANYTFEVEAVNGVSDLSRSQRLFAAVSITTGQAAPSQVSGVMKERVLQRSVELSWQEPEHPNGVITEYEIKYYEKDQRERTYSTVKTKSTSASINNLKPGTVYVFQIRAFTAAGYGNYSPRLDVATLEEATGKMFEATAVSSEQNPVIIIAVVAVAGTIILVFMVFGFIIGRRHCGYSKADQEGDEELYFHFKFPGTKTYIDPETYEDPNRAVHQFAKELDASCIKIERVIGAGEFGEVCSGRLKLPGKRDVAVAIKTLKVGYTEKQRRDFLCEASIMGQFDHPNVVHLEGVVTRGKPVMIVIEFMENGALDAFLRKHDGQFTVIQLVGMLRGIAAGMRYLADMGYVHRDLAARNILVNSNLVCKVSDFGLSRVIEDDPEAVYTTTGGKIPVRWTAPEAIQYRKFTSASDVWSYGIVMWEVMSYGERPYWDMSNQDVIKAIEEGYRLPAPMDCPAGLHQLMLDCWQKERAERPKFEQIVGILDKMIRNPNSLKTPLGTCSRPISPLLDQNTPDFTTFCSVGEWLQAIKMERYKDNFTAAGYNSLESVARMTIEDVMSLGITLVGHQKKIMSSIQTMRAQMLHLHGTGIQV
Experiment [3] has the same target. As to conditions: at 10 µM.
The target in experiment [4] is T2, Ephrin type-B receptor 1 (Homo sapiens) (UniProt P54762).
T2 sequence (whole entry): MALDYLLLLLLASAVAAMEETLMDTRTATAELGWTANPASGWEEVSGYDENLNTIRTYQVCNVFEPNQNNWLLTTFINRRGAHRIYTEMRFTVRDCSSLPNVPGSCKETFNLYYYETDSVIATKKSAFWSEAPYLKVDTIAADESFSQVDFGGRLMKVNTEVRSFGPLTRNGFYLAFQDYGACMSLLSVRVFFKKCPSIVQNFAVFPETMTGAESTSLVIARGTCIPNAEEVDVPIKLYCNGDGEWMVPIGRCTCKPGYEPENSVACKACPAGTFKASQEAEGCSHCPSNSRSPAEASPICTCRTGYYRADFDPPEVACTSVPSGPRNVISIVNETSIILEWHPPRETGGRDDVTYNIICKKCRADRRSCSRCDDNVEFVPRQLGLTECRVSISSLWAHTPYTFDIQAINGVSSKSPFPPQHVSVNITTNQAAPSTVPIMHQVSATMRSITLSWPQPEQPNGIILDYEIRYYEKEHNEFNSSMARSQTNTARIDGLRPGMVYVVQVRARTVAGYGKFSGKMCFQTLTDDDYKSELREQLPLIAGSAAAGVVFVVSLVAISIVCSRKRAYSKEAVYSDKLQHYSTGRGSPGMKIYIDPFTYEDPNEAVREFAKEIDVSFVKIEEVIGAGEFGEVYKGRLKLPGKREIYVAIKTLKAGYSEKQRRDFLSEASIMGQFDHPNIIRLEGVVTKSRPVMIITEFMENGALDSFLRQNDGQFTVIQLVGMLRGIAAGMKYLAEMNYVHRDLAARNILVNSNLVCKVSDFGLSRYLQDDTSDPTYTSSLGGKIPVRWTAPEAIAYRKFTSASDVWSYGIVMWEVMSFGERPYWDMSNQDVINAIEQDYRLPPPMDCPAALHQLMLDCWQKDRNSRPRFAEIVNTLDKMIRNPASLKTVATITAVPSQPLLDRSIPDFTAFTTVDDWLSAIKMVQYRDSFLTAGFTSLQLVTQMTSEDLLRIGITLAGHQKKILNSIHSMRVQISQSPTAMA
As to conditions: at 1 µM.

In experiment [5] the target is T2, Ephrin type-B receptor 1 (Homo sapiens). As to conditions: at 10 µM.
In experiment [6] the target is T3, Ephrin type-B receptor 2 (Homo sapiens) (UniProt P29323).
T3 sequence (whole entry): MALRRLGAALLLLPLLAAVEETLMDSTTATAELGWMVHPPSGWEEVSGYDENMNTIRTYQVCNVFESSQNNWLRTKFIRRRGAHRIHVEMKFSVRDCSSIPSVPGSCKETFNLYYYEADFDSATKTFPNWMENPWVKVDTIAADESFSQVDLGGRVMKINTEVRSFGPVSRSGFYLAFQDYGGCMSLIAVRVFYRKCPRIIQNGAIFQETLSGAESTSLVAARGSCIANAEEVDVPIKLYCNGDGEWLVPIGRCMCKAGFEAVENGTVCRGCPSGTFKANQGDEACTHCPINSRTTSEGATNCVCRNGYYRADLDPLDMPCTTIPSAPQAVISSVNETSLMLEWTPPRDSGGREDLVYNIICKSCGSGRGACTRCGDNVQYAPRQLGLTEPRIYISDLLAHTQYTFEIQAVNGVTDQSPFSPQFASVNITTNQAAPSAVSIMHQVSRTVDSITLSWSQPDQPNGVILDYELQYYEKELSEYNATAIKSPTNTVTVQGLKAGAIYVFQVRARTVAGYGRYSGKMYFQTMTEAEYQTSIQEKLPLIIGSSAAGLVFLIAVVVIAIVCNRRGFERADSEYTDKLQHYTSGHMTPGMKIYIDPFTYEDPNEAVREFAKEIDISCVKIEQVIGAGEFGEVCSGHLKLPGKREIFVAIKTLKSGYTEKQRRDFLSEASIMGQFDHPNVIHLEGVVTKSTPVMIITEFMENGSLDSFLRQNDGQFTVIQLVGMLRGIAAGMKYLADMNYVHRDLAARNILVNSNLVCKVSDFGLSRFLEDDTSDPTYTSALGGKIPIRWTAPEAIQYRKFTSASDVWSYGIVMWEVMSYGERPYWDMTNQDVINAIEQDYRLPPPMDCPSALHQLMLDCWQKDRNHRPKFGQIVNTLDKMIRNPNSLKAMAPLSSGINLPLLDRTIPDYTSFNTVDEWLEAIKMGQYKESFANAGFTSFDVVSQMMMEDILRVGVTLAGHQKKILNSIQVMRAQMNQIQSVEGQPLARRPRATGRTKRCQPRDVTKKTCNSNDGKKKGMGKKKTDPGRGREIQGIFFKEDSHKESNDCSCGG
As to conditions: at 1 µM.

The target of experiment [7] is T3, Ephrin type-B receptor 2 (Homo sapiens). Conditions: at 10 µM.
Experiment [8] concerns the target T4, Ephrin type-B receptor 3 (Homo sapiens) (UniProt P54753).
T4 sequence (whole entry): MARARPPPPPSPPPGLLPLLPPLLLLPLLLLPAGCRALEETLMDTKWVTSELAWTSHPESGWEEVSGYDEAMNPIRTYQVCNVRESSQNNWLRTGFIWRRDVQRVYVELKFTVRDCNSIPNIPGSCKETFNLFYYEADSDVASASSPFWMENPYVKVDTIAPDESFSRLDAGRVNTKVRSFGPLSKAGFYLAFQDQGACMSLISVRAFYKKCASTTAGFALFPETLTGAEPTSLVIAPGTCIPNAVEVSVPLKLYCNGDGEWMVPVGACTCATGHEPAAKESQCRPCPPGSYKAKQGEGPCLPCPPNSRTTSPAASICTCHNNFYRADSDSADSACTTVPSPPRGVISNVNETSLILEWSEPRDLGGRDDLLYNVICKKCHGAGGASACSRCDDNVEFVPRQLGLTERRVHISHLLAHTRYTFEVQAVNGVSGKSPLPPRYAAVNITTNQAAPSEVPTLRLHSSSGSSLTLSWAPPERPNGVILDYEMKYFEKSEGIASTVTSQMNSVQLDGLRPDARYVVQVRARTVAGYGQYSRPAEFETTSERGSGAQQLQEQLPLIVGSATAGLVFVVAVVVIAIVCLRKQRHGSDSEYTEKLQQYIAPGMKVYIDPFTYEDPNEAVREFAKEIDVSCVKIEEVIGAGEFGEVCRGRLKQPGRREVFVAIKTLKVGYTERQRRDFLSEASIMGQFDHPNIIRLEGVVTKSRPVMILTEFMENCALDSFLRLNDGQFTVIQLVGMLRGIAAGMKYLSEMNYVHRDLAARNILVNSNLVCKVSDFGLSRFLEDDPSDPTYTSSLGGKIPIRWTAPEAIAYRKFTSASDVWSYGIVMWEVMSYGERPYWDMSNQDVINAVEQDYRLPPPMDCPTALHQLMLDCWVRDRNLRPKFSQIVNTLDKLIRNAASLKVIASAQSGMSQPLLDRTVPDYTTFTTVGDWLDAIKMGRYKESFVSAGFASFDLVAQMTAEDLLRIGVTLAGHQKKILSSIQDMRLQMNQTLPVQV
Conditions: at 1 µM.

Experiment [9] has as its target T4, Ephrin type-B receptor 3 (Homo sapiens). As to conditions: at 10 µM.
For experiment [10], the target named is T5, Ephrin type-B receptor 4 (Homo sapiens) (UniProt P54760).
T5 sequence (whole entry): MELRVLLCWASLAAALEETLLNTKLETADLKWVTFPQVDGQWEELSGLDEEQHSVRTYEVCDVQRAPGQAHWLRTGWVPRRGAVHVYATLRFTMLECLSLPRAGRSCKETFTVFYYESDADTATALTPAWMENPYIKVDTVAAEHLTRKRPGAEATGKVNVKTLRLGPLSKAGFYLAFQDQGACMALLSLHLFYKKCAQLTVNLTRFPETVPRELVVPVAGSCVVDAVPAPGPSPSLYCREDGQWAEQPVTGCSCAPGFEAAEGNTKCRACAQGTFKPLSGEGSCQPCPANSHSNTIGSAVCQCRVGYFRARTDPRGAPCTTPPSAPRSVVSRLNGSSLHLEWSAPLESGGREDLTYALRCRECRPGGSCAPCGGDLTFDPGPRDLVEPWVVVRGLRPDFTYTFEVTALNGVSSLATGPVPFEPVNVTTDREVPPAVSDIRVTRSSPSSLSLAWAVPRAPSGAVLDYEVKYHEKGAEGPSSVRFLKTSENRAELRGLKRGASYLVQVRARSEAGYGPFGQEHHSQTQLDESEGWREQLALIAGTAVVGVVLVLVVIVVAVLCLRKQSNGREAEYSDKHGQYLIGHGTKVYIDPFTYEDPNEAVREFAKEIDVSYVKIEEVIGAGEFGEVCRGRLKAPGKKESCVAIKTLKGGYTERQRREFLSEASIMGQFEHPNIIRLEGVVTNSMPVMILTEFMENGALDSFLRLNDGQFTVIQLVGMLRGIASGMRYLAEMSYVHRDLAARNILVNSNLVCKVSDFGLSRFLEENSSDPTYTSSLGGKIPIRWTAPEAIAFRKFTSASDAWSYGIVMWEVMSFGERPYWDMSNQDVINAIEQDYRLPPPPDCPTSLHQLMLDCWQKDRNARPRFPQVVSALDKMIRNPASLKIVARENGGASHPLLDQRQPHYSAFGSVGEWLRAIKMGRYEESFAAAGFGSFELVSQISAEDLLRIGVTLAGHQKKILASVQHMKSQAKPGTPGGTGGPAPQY
As to conditions: at 1 µM.

Experiment [11] addresses T5, Ephrin type-B receptor 4 (Homo sapiens). As to conditions: at 10 µM.
Experiment [12] deals with Receptor tyrosine-protein kinase erbB-4 (Homo sapiens) (UniProt Q15303). Conditions: at 1 µM.
Receptor tyrosine-protein kinase erbB-4 (Homo sapiens), sequence (Q15303 whole entry): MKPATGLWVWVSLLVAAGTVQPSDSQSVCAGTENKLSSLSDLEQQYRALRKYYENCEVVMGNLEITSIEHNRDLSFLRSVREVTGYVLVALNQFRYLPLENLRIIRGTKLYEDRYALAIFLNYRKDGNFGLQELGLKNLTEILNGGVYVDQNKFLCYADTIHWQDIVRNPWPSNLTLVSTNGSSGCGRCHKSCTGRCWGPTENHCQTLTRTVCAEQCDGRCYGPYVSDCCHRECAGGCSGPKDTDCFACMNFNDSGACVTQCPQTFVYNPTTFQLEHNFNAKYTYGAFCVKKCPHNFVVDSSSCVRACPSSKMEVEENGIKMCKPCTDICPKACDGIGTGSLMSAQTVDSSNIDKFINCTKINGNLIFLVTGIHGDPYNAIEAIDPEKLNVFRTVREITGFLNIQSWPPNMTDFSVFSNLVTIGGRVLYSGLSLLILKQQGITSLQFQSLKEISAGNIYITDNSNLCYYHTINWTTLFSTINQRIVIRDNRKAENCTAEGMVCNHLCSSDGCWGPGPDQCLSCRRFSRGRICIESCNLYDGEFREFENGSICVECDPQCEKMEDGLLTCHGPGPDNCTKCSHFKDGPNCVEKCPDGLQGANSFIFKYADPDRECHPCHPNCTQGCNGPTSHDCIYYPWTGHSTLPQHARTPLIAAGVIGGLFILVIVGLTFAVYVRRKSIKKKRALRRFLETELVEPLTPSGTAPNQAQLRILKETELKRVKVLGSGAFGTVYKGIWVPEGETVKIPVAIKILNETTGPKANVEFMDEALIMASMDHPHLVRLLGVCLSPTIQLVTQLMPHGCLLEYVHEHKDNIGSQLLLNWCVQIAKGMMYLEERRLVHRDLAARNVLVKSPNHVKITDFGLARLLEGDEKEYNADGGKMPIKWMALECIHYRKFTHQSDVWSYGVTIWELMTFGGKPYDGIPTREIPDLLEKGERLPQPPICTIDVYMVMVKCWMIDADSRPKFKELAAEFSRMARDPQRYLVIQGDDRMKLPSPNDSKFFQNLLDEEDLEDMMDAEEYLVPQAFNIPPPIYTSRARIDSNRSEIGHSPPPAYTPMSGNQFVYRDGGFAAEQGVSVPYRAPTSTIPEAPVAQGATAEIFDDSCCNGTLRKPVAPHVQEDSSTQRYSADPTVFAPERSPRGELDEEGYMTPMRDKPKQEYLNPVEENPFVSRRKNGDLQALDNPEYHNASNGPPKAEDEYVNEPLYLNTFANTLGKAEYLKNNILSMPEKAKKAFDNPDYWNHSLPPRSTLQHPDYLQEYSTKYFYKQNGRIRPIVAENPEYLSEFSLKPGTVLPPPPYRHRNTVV
For experiment [13] the target is unchanged. Conditions: at 10 µM.
Experiment [14] addresses Focal adhesion kinase 1 (Homo sapiens) (UniProt Q05397). Conditions: at 1 µM.

Focal adhesion kinase 1 (Homo sapiens), sequence (Q05397 2-1052 limits assumed): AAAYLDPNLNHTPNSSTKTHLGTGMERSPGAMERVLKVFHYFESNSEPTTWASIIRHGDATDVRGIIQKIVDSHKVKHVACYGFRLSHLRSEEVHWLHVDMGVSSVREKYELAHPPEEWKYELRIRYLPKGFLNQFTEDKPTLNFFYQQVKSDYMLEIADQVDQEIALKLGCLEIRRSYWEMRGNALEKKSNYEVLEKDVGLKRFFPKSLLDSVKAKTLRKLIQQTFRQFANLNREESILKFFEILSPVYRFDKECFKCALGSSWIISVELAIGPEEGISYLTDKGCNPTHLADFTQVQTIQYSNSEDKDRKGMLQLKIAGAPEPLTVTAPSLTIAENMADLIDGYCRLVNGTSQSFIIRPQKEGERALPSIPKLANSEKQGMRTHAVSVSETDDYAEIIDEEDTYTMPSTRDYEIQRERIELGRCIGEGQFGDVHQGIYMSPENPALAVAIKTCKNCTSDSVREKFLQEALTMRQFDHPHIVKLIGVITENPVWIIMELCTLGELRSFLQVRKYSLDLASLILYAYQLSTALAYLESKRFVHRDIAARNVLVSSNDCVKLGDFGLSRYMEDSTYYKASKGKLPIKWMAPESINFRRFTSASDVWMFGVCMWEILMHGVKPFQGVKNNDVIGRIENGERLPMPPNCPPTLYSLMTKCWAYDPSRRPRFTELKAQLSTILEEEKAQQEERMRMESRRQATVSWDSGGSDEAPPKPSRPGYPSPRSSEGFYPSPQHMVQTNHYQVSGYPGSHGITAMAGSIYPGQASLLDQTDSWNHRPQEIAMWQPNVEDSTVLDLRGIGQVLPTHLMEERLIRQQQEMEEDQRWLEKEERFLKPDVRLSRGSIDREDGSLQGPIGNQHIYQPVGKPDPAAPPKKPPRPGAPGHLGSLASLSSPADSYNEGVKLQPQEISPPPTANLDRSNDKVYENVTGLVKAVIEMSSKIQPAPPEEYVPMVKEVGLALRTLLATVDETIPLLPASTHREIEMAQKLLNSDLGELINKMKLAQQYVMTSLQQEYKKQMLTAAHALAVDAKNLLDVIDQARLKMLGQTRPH

Regarding `COc1ccc2c(c[n+](C)c3c4cc5c(cc4ccc23)OCO5)c1OC`, the residual activity in experiment [1] was 92%; in experiment [2], 94%; in experiment [3] it was 79%; in experiment [4], 89%; in experiment [5], 91%; in experiment [6], 121%. The residual activity in experiment [7] was 121%; in [8] it was 126% (inactive); in experiment [9], 133%; in experiment [10], 94%; in experiment [11] it was 119%; in experiment [12] it was 96%. In addition, the residual activity was 79% in [13] and 140% in [14].
